Consider 9 compounds from PubChem BioAssay.

The source made the active and inactive calls.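 The calls were made as follows, unless noted: active = inhibition above 20% together with a positive visual image hit; inconclusive = visual image hit but inhibition not above 20%; inactive = no visual image hit.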

A short description of experiment [1]: inhibitors of TNFa-induced NFkB p65 translocation, primary screen, imaging, HUVEC, MLSMR starter and 10KST1 sets (AID 438).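 Also: compound added about 3h40 before a 20 min TNFalpha stimulation.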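 As to inhibition: signal is the nuclear over cytoplasmic p65 intensity ratio per well.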 The conditions noted are these: HUVEC TNFa-induced p65 nuclear translocation; cell count: measured here: nuclei count (cytotoxicity indicator), at 2.08 µM; inhibition: at 2 µM, stronger effect = higher value, 0% TNFa-plus-vehicle, 100% no-TNFa wells.

Experiment [2] in a line: reduction of polyQ htt aggregates in cells – imaging, exon1htt(103Q)mCFP cells, high-content imaging, primary screen (AID 483;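 active = visual image review flags a hit and inhibition of aggregation exceeds 20%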;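 also: compound exposure lasted 3 days before fixation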;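 as to nuclei count: percent of the per-plate median nuclei count of sample wells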). The conditions noted are these: exon1htt(103Q)mCFP cell line, aggregate imaging, at 2 µM; inhibition of aggregation: stronger effect = higher value; nuclei count: measured here: cell count, toxicity.
Experiment [3] can be described thus: endothelial E-selectin expression blockers – imaging, HUVEC, immunofluorescence, MLSMR starter and 10KST1 sets, primary screen (AID 487;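 active = visually confirmed hit in the image check and inhibition above 20%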;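 as to inhibition: signal is fraction of cell area covered by stained E-selectin grains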;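 as to nuclei count: 100% = median nuclei count of all wells on the same plate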). The conditions noted are these: HUVEC TNFalpha-induced E-selectin immunofluorescence imaging, at 2 µM; inhibition: stronger effect = higher value; nuclei count: measured here: cell number, toxicity.
Experiment [4] can be described thus: Primary imaging screen for DUSP6 inhibitors that restore phospho-Erk in transfected HeLa cells, chemical complementation (AID 609;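 active = compounds giving at least 50% inhibition in the cell-based MKP-3 phosphatase rescue imaging test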;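 as to inhibition: phospho-Erk level distribution per well compared with pooled transfected vehicle control wells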). The settings on record: HeLa MKP-3 transfected, phospho-Erk imaging KS statistic, at 10 µM, cells stimulated with TPA for 15 min.
Experiment [5] has as its target Dual specificity protein phosphatase 6 (Homo sapiens) (UniProt Q16828). The description is as above. The settings on record: HeLa MKP-3 transfected, phospho-Erk imaging KS statistic; at 10 µM; stronger effect = higher value; cells stimulated with TPA for 15 min.
For experiment [6], the target named is Voltage-gated potassium channel subunit beta-2 (Rattus norvegicus) (UniProt P62483). In words: inhibitors of rat Kvbeta2 reductase activity – biochemical, NADPH fluorescence, primary screen (AID 622;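 active = fluorescence slope higher than the sample average by over 3 SD, cut at about -0.22 in these data, passing the limit was not always enough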;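 also: slope of raw intensity against log time taken from 70 to 1610 s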). The settings on record: recombinant KvBeta, 4-cyanobenzaldehyde reduction, at 10 µM, stronger effect = higher value.
Voltage-gated potassium channel subunit beta-2 (Rattus norvegicus), sequence (P62483 whole entry, looked up): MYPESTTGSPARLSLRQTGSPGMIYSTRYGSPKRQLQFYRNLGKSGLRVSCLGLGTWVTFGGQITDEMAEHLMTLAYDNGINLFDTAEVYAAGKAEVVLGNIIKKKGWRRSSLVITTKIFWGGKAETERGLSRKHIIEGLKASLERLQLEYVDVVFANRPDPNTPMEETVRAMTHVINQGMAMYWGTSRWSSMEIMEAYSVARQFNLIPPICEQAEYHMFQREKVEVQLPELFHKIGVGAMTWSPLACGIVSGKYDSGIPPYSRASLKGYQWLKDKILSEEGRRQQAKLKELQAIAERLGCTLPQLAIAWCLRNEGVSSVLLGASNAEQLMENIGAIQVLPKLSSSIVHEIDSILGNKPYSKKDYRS
For experiment [7] the target is unchanged. In words: enhancers of rat Kvbeta2 NADPH turnover – biochemical, NADPH fluorescence, primary screen (AID 623;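 active = NADPH fluorescence slope more negative than the mean of all samples by about 3 SD, 99.7% confidence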;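 also: fluorescence intensity change per second fitted from 20 to 320 s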). The settings on record: Recombinant KvBeta, NADPH fluorescence decrease slope, 10 min; at 10 µM; stronger effect = lower value.
Experiment [8] addresses Alpha-2C adrenergic receptor (Homo sapiens) (UniProt P18825). In words: compounds altering alpha2C-coupled GIRK flux – cell-based, HEK293 alpha2C/GIRK1/2, thallium flux, primary screen (AID 624;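 active = fluorescence slope after compound addition differing from the mean of all screened samples at 99.7% confidence, in either direction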;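 also: slope of fluorescence ratio to pre-addition baseline per second over 15 to 24 s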). The conditions noted are these: thallium flux BTC fluorescence, at 10 µM, actives lie on both sides.
The target in experiment [9] is Muscarinic acetylcholine receptor M4 (Homo sapiens) (UniProt P08173). In words: M4-linked GIRK flux change, two-sided – cell-based, HEK293 M4/GIRK, thallium flux, BTC-AM, M4 allosteric agonist project, primary screen (AID 625;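 active = fluorescence slope after compound addition differing from the mean of all tested samples at 99.7% confidence, mostly higher but some lower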;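 also: thallium influx through GIRK channels coupled to M4 in HEK293 cells with BTC-AM dye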). The settings on record: at 10 µM, actives lie on both sides.
Muscarinic acetylcholine receptor M4 (Homo sapiens), sequence (P08173 whole entry, looked up): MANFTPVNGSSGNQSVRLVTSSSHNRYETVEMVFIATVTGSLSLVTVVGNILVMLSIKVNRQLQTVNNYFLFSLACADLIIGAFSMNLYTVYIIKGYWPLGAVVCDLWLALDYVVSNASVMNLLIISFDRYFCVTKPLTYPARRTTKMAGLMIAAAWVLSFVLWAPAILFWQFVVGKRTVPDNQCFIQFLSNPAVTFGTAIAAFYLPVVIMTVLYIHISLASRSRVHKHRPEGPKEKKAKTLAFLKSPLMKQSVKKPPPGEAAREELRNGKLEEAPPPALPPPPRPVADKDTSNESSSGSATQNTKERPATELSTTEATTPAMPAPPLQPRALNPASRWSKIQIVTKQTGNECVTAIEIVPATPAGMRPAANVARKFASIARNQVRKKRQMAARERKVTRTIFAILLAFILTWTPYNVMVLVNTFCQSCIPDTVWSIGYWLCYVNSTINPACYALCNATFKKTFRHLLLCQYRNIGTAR
The nature of experiment [10]: inhibitors of larval lipid processing in zebrafish, primary screen, whole organism, PED6 fluorescence, gall bladder and intestine (AID 686;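 active = a full or partial loss of lipid-probe fluorescence in the fish gall bladder, intestine or both, judged by eye; inactive = no fluorescence loss, or compound toxic to the fish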;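 also: larvae 5 to 7 days old with five fish per well; signal comes from phospholipase A2 cleavage of quenched PED6 carried via bile; overnight exposure to compound and PED6 before scoring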). The settings on record: Zebrafish larvae PED6 lipid processing, fluorescence scoring; screened at 20 µM (by protocol).
Experiment [11] can be described thus: loss of swimming-algae plug formation – whole organism, Chlamydomonas reinhardtii, WT vs cilia-less mutant, absorbance, 96-well, primary screen (AID 463189;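 active = inhibition at or above 50% relative to wild type and mutant plate controls; inactive = inhibition below 50%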;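 also: 0% = wild type cc124 cells in DMSO and 100% = ciliumless bld1 mutant cells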). The conditions noted are these: Chlamydomonas reinhardtii gravitaxis, OD600 absorbance, 2 days; at 10 µM; stronger effect = higher value.
A short description of experiment [12]: blockers of RIG-like receptor reporter activation – cell-based, Sendai virus stimulus, luciferase, 10K MLSCN set, TLR/RLR signaling modifier project, primary screen (AID 602276;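 active = inhibition at or above 50% at 10 µM; inactive = inhibition below 50%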;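 also: firefly luciferase from ISG56 promoter only with Renilla not read in this screen; 0% = Sendai virus plus DMSO and 100% = medium plus DMSO without virus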). The conditions noted are these: HEK293 RL24 IRF3 luciferase reporter, at 10 µM, stronger effect = higher value. On the technique in general: In a reporter assay the amount or activity of a reporter protein is the signal.

A short description of experiment [13]: TLR3 IRF3 reporter activation blockers – cell-based, poly I:C stimulus, luciferase, 10K MLSCN set, primary screen (AID 602277;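 active = inhibition of the reporter signal at or above 50%; inactive = inhibition below 50%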). The settings on record: HEK293-TLR3 RL24 IRF3 luciferase reporter, at 10 µM, stronger effect = higher value.
Where [14] appears, read: measured here: cell density z-score.
[15] abbreviates: measured here: nuclear c-Myc green intensity z-score.
The mark [16] stands for this setting: measured here: nuclear pErk red intensity z-score, stronger effect = higher value.

Alpha-2C adrenergic receptor (Homo sapiens), sequence (P18825 whole entry, looked up): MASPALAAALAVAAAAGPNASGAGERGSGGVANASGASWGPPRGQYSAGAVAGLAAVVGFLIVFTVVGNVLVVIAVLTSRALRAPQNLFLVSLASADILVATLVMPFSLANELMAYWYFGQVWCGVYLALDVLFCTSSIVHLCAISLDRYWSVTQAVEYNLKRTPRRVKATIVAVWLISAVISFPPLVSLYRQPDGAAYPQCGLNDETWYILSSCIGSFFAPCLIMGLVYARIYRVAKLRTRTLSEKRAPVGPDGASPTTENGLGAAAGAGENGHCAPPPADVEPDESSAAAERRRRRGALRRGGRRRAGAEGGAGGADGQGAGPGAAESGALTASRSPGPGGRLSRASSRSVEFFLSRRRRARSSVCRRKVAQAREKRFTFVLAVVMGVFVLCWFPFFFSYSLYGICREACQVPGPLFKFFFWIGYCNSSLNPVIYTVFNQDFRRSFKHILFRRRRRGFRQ
Dual specificity protein phosphatase 6 (Homo sapiens), sequence (Q16828 whole entry, looked up): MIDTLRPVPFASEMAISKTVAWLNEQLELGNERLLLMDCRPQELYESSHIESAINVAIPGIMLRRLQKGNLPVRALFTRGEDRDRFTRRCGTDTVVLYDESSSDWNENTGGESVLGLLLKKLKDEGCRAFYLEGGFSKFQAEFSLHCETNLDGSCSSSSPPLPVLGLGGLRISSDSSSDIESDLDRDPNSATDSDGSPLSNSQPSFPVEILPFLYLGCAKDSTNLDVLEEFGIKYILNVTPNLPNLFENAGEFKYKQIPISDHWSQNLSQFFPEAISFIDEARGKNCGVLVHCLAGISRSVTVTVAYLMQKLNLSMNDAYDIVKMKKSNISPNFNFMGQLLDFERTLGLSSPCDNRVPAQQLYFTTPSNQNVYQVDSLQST

In the case of `CCOC(=O)C1/C(=N\O)CC(C)(O)C(C(=O)OCC)C1c1ccc(N(C)C)cc1` (configuration not stated), in experiment [1], the cell count was determined as 497. Further, the inhibition in [1] was -1.5% (inactive); in [3], -131% (inactive); in experiment [5], 1.9e-07% (inactive); in experiment [11], 0.652% (inactive); in experiment [12] it was 10.4% (inactive); in experiment [13], 16% (inactive). For the same compound, the inhibition of aggregation in experiment [2] was -7.6% (inactive). Besides, the nuclei count in experiment [2] worked out at 106%; in experiment [3] it was 152%. The z-score is -0.215 in experiment [4] (setting [14]), 1.47 in experiment [4] (setting [15]) and 0.208 in [4] (setting [16]). Besides, the values for the fluorescence slope in [6] and in experiment [9] were -0.427 (inactive) and 0.00445 (inactive), respectively. Further, the NADPH fluorescence slope in experiment [7] was -4.6e-05 (inactive). In addition, the slope in experiment [8] was 0.00546 (inactive). Also, the call in experiment [10] was inactive.
With `Cn1c(=O)c2c(nc(NCc3ccc4c(c3)OCO4)n2Cc2ccccc2F)n(C)c1=O`, the cell count in experiment [1] was determined as 651. Also, the inhibition in experiment [1] was -4.2% (inactive); in experiment [3] it was -161% (inactive); in experiment [5], 1.9e-07% (inactive); in experiment [11], 38.3% (inactive); in experiment [12], -2.97% (inactive); in experiment [13], 10.4% (inactive). Further, the inhibition of aggregation in experiment [2] was 37.8% (active). In addition, the values for the nuclei count in experiment [2] and in [3] were 50.9% and 126%, respectively. Moreover, the z-score in experiment [4] (setting [14]) is -0.011; in experiment [4] (setting [15]), -1.47; in [4] (setting [16]) it was 0.345. Besides, the fluorescence slope in [6] is -0.45 (inactive); in experiment [9], 0.00703 (inactive). Moreover, the NADPH fluorescence slope in experiment [7] is -0.000288 (inactive). For the same compound, the slope in [8] was 0.00635 (inactive). In experiment [10], the result was inactive.
As to `CCOC(=O)c1[nH]c2cc(OC)c(OC)cc2c1NC(=O)C(C)N1CCN(Cc2ccccc2)CC1` (configuration not stated), the cell count in experiment [1] was 541. The inhibition in experiment [1] was -4.7% (inactive); in [3], -11.1% (inactive); in [5], 13.9% (inactive); in [11] it was 19.7% (inactive); in experiment [12], -0.312% (inactive); in experiment [13], 3.3% (inactive). The inhibition of aggregation in [2] was 10.2% (inactive). The nuclei count in [2] was 106%; in [3], 140%. Besides, the results for the z-score in [4] (setting [14]), in [4] (setting [15]) and in experiment [4] (setting [16]) were 0.355, -0.877 and -1.74, respectively. For the same compound, the fluorescence slope in experiment [6] is -0.0434 (active); in experiment [9] it was 0.00565 (inactive). Also, the NADPH fluorescence slope in [7] is 2.3e-06 (inactive). The slope in [8] was 0.00443 (inactive). Also, the call in experiment [10] was inactive.
As for `CCOc1cc(C2Nc3ccccc3C(=O)N2c2ccccc2OC)ccc1O` (configuration not stated), the cell count in [1] was 587. Besides, the inhibition in [1] is -3.1% (inactive); in experiment [3] it was -136% (inactive); in experiment [5] it was 9.07% (inactive); in experiment [11] it was 2.2% (inactive); in [12], -2.55% (inactive); in [13], -13.2% (inactive). The inhibition of aggregation in experiment [2] was -2.3% (inactive). Also, the figures for the nuclei count in [2] and in [3] were 100% and 124%, respectively. For the same compound, the z-score in experiment [4] (setting [14]) is 0.614; in experiment [4] (setting [15]), -1.2; in [4] (setting [16]), -0.417. The fluorescence slope in experiment [6] was -0.348 (inactive); in [9], 0.0049 (inactive). For the same compound, the NADPH fluorescence slope in experiment [7] was -3.8e-05 (inactive). Further, in experiment [8], the slope is 0.0046 (inactive). In [10], the result was inactive.
Regarding `COc1ccc(N2CCN(c3nc4c(c(=O)[nH]c(=O)n4C)n3CCCc3ccccc3)CC2)cc1`, the cell count in [1] was 636. In addition, the inhibition was 6.6% (inactive) in experiment [1]; -69.3% (inactive) in experiment [3]; 14.7% (inactive) in experiment [5]; 1.13% (inactive) in experiment [11]; 12.8% (inactive) in experiment [12]; 18.8% (inactive) in [13]. In addition, the inhibition of aggregation in experiment [2] is 2.8% (inactive). For the same compound, the values for the nuclei count in experiment [2] and in [3] were 100% and 112%, respectively. Further, the z-score in experiment [4] (setting [14]) was 0.546; in experiment [4] (setting [15]), -1.43; in experiment [4] (setting [16]), 0.632. Moreover, the results for the fluorescence slope in experiment [6] and in experiment [9] were -0.429 (inactive) and 0.0059 (inactive), respectively. Moreover, the NADPH fluorescence slope in [7] was -3.7e-05 (inactive). Moreover, in experiment [8], the slope was 0.0083 (inactive). The result in [10] was inactive.
In the case of `CC1(C(=O)CSc2nc3ccccc3s2)CCC(=O)O1` (configuration not stated), the cell count in experiment [1] was found to be 609. The inhibition in [1] is -11.4% (inactive); in experiment [3] it was -179% (inactive); in experiment [5], -4.27% (inactive); in experiment [11], 6.36% (inactive); in experiment [12] it was 6.48% (inactive); in experiment [13], 21.8% (inactive). Besides, in experiment [2], the inhibition of aggregation was -14.5% (inactive). The nuclei count is 78.9% in [2] and 131% in [3]. For the same compound, the z-score in experiment [4] (setting [14]) was 0.414; in experiment [4] (setting [15]), -1.1; in [4] (setting [16]), -0.368. Further, the fluorescence slope was -0.471 (inactive) in [6] and 0.00529 (inactive) in experiment [9]. In experiment [7], the NADPH fluorescence slope was -0.000167 (inactive). In [8], the slope was 0.00616 (inactive). The compound was called inactive in [10].
For `CN1C(=O)c2c(sc3c2CCCC3)NC1c1ccccc1O` (configuration not stated), in experiment [1], the cell count worked out at 432. The inhibition in experiment [1] is -5.1% (inactive); in experiment [3] it was -128% (inactive); in [5], -2.59% (inactive); in [11], 15.4% (inactive); in experiment [12], -8.68% (inactive); in experiment [13] it was -24.4% (inactive). Moreover, in [2], the inhibition of aggregation is -1.6% (inactive). Also, the nuclei count in experiment [2] came out at 97.6%; in experiment [3], 136%. The z-score in experiment [4] (setting [14]) is 1.59; in experiment [4] (setting [15]) it was -1.82; in [4] (setting [16]), 0.821. Moreover, the fluorescence slope in experiment [6] was -0.47 (inactive); in experiment [9], 0.00402 (inactive). Moreover, the NADPH fluorescence slope in [7] was -0.000117 (inactive). Further, in experiment [8], the slope is 0.00476 (inactive). The outcome in [10] was inactive.
As for `CCN(CC)CCCN1C(=O)C(=O)/C(=C(/O)c2ccc(C)cc2)C1c1ccccn1` (configuration not stated), the cell count in [1] was found to be 546. Further, the inhibition in experiment [1] was -2.6% (inactive); in [3], -85.1% (inactive); in experiment [5], -2.29% (inactive); in experiment [11] it was -0.742% (inactive); in experiment [12] it was -25.3% (inactive); in [13] it was -18.7% (inactive). The inhibition of aggregation in experiment [2] is 21% (inactive). Further, the nuclei count in experiment [2] was 134%; in [3] it was 144%. In addition, the values for the z-score in experiment [4] (setting [14]), in [4] (setting [15]) and in [4] (setting [16]) were 0.34, -0.315 and -0.132, respectively. In addition, the fluorescence slope in experiment [6] is -0.45 (inactive); in experiment [9], 0.00497 (inactive). Also, the NADPH fluorescence slope in experiment [7] was -3.6e-05 (inactive). Besides, in [8], the slope was 0.0052 (inactive). Moreover, the compound was called inactive in [10].
For `C=CCNc1nnc(SC2CC(=O)N(c3ccc(OC)cc3)C2=O)s1` (configuration not stated), the cell count in [1] is 474. The inhibition is -3.2% (inactive) in experiment [1]; -46.1% (inactive) in experiment [3]; 5.95% (inactive) in [5]; 34% (inactive) in [11]; 12.1% (inactive) in experiment [12]; -1.97% (inactive) in [13]. Moreover, in [2], the inhibition of aggregation is -17.3% (inactive). Further, the nuclei count was 121% in experiment [2] and 151% in experiment [3]. The z-score was -0.38 in experiment [4] (setting [14]), -0.537 in [4] (setting [15]) and 0.655 in [4] (setting [16]). Moreover, the fluorescence slope was -0.391 (inactive) in experiment [6] and 0.00596 (inactive) in experiment [9]. Besides, in [7], the NADPH fluorescence slope was -3.8e-05 (inactive). Moreover, the slope in experiment [8] was 0.00566 (inactive). In addition, in experiment [10], the compound was classed as inactive.

The inhibition is the drop in the measured response relative to a control, in per cent.
